# Results as given in the supplement of paper PMC4022240.
# ± gives the standard deviation.
# T1: HaloTag-ATRX ADD domain (163-292)
# T1 chain: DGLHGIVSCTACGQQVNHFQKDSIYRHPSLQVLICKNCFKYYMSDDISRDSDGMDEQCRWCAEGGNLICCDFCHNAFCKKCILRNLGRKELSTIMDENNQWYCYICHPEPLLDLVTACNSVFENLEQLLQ
# Experiments:
# Experiment in all cases: peptide microarray binding signal (635 nm), min-max normalized on array (fraction of array maximum); higher = stronger binding
# [1] = target: T1, HaloTag-ATRX ADD domain (163-292)
# Method: (§1)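 Histone 13-mer peptides were synthesized as cellulose conjugates with a C-terminal 20-atom PEG linker and printed in triplicate on nitrocellulose. The sequence given is the unmodified backbone; PTMs (Kme1/2/3, Kac, Sph/Tph, Rme/Rme2a/Rme2s, Rcit) are listed in the label and the 'peptide modifications' condition. Slides were probed at 4 °C for 1 h with biotin-labelled (HQ)5-HaloTag reader fusions (ATRX-ADD, ING2-PHD) then streptavidin-Alexa647, or with rabbit histone antibodies then anti-rabbit Alexa647. The mean 635 nm signal of the triplicate spots was scaled 0-1 between the lowest and highest values on each array.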
# [2] = target: HaloTag-ING2 PHD (mouse Ing2 200-280)
# Method: as §1
# [3] = target: anti-H3K4me3 antibody ab8580
# Method: as §1
# [4] = target: anti-H3K9me3 antibody ab8898
# Method: as §1
# [5] = peptide region: H2B 7-19, peptide modifications: H2BK11ac H2BK12ac H2BS14ph, binder concentration: 1:2,000 dilution
# [6] = peptide region: H2B 7-19, peptide modifications: H2BK11ac H2BK12ac H2BS14ph, binder concentration: 1:10,000 dilution
# [7] = peptide region: H2A 11-23, peptide modifications: H2AK15ac H2AT16ph, binder concentration: 1:2,000 dilution
# [8] = peptide region: H2A 11-23, peptide modifications: H2AK15ac H2AT16ph, binder concentration: 1:10,000 dilution
# [9] = peptide region: H2A 11-23, peptide modifications: H2AK13ac H2AK15ac H2AT16ph, binder concentration: 1:2,000 dilution
# [10] = peptide region: H2A 11-23, peptide modifications: H2AK13ac H2AK15ac H2AT16ph, binder concentration: 1:10,000 dilution
# [11] = peptide region: H2B 1-13, peptide modifications: H2BK5ac H2BS6ph H2BK11ac, binder concentration: 1:2,000 dilution
# [12] = peptide region: H2B 1-13, peptide modifications: H2BK5ac H2BS6ph H2BK11ac, binder concentration: 1:10,000 dilution
# [13] = peptide region: H2A 11-23, peptide modifications: H2AK15ac, binder concentration: 1:2,000 dilution
# [14] = peptide region: H2A 11-23, peptide modifications: H2AK15ac, binder concentration: 1:10,000 dilution
binder,measurement,setting,value
APAPKKGSKKAVT [H2B 7-19 A P A P Kac Kac G Sph K K A V T],peptide microarray binding signal,"[1]; peptide region: H2B 7-19, peptide modifications: H2BK11ac H2BK12ac H2BS14ph, binder concentration: 50 nM",0.00197 ± 4e-05
same,peptide microarray binding signal,"[1]; peptide region: H2B 7-19, peptide modifications: H2BK11ac H2BK12ac H2BS14ph, binder concentration: 500 nM",0.00252 ± 9e-05
same,peptide microarray binding signal,"[2]; peptide region: H2B 7-19, peptide modifications: H2BK11ac H2BK12ac H2BS14ph, binder concentration: 10 nM",0.0046 ± 0.00019
same,peptide microarray binding signal,"[2]; peptide region: H2B 7-19, peptide modifications: H2BK11ac H2BK12ac H2BS14ph, binder concentration: 100 nM",0.00163 ± 3.3e-05
same,peptide microarray binding signal,[3]; [5],0.00215 ± 8.8e-05
same,peptide microarray binding signal,[3]; [6],0.000628 ± 6.7e-06
same,peptide microarray binding signal,[4]; [5],0.000423 ± 1.8e-05
same,peptide microarray binding signal,[4]; [6],0.00075 ± 4e-05
RAKAKTRSSRAGL [H2A 11-23 R A K A Kac Tph R S S R A G L],peptide microarray binding signal,"[1]; peptide region: H2A 11-23, peptide modifications: H2AK15ac H2AT16ph, binder concentration: 50 nM",0.006489 ± 4.3e-05
same,peptide microarray binding signal,"[1]; peptide region: H2A 11-23, peptide modifications: H2AK15ac H2AT16ph, binder concentration: 500 nM",0.0117 ± 0.00031
same,peptide microarray binding signal,"[2]; peptide region: H2A 11-23, peptide modifications: H2AK15ac H2AT16ph, binder concentration: 10 nM",0.00722 ± 0.0003
same,peptide microarray binding signal,"[2]; peptide region: H2A 11-23, peptide modifications: H2AK15ac H2AT16ph, binder concentration: 100 nM",0.0188 ± 0.00091
same,peptide microarray binding signal,[3]; [7],0.000925 ± 7.2e-05
same,peptide microarray binding signal,[3]; [8],0.00103 ± 2.8e-05
same,peptide microarray binding signal,[4]; [7],0.000513 ± 2.1e-05
same,peptide microarray binding signal,[4]; [8],0.000923 ± 2.5e-05
RAKAKTRSSRAGL [H2A 11-23 R A Kac A Kac Tph R S S R A G L],peptide microarray binding signal,"[1]; peptide region: H2A 11-23, peptide modifications: H2AK13ac H2AK15ac H2AT16ph, binder concentration: 50 nM",0.0063 ± 0.00011
same,peptide microarray binding signal,"[1]; peptide region: H2A 11-23, peptide modifications: H2AK13ac H2AK15ac H2AT16ph, binder concentration: 500 nM",0.0115 ± 0.00047
same,peptide microarray binding signal,"[2]; peptide region: H2A 11-23, peptide modifications: H2AK13ac H2AK15ac H2AT16ph, binder concentration: 10 nM",0.01009 ± 7e-05
same,peptide microarray binding signal,"[2]; peptide region: H2A 11-23, peptide modifications: H2AK13ac H2AK15ac H2AT16ph, binder concentration: 100 nM",0.0109 ± 0.00022
same,peptide microarray binding signal,[3]; [9],0.001265 ± 1e-05
same,peptide microarray binding signal,[3]; [10],0.00297 ± 7.6e-05
same,peptide microarray binding signal,[4]; [9],0.00107 ± 7.3e-05
same,peptide microarray binding signal,[4]; [10],0.00179 ± 3.4e-05
PEPAKSAPAPKKG [H2B 1-13 P E P A Kac Sph A P A P Kac K G],peptide microarray binding signal,"[1]; peptide region: H2B 1-13, peptide modifications: H2BK5ac H2BS6ph H2BK11ac, binder concentration: 50 nM",0.0021 ± 2.5e-05
same,peptide microarray binding signal,"[1]; peptide region: H2B 1-13, peptide modifications: H2BK5ac H2BS6ph H2BK11ac, binder concentration: 500 nM",0.00276 ± 5.8e-05
same,peptide microarray binding signal,"[2]; peptide region: H2B 1-13, peptide modifications: H2BK5ac H2BS6ph H2BK11ac, binder concentration: 10 nM",0.00603 ± 0.00058
same,peptide microarray binding signal,"[2]; peptide region: H2B 1-13, peptide modifications: H2BK5ac H2BS6ph H2BK11ac, binder concentration: 100 nM",0.00206 ± 5.4e-05
same,peptide microarray binding signal,[3]; [11],0.00364 ± 0.00027
same,peptide microarray binding signal,[3]; [12],0.00131 ± 3.4e-05
same,peptide microarray binding signal,[4]; [11],0.00131 ± 4.4e-05
same,peptide microarray binding signal,[4]; [12],0.00185 ± 8e-05
RAKAKTRSSRAGL [H2A 11-23 R A K A Kac T R S S R A G L],peptide microarray binding signal,"[1]; peptide region: H2A 11-23, peptide modifications: H2AK15ac, binder concentration: 50 nM",0.00502 ± 0.00053
same,peptide microarray binding signal,"[1]; peptide region: H2A 11-23, peptide modifications: H2AK15ac, binder concentration: 500 nM",0.00495 ± 0.00038
same,peptide microarray binding signal,"[2]; peptide region: H2A 11-23, peptide modifications: H2AK15ac, binder concentration: 10 nM",0.00388 ± 5.4e-05
same,peptide microarray binding signal,"[2]; peptide region: H2A 11-23, peptide modifications: H2AK15ac, binder concentration: 100 nM",0.0051 ± 0.00094
same,peptide microarray binding signal,[3]; [13],0.000321 ± 6.7e-06
same,peptide microarray binding signal,[3]; [14],0.00126 ± 4.3e-05
same,peptide microarray binding signal,[4]; [13],0.0004228 ± 4.1e-06
same,peptide microarray binding signal,[4]; [14],0.00121 ± 4.9e-05
